Assay outcomes deposited in PubChem BioAssay by National Center for Advancing Translational Sciences (NCATS).
Rab9 prom act: activators of Rab9 promoter; Huh7 Rab9 promoter-luciferase reporter, luminescence, 24 h; 2.8% of 320,000 active; Potency, µM (doses to about 9.22 µM), for the others: at the top dose activation, negative = inhibition, usual class: activators; further: % of control where 0% means no effect; nearly all actives have a fitted effect of over 60% in size
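Using Huh7 cells stably transfected with Rab9 promoter–luciferase, compounds were incubated 24 h at 37 °C, 5% CO2; luciferase luminescence was read 10 min after reagent addition.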
NPC1 promoter act: activates the NPC1 promoter | Huh7 NPC1 promoter luciferase reporter, 24 h | Potency, µM (doses to about 9.22 µM), for inactives: top-dose activation, actives largely listed as activators | 2.4% of 320,000 active; further: % of control where 0% means no effect; nearly all actives have a fitted effect of over 60% in size
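Stably transfected Huh7 (NPC1 promoter→luciferase), 1500 cells/well in Opti-MEM + 10% FBS, 2 h settle, then compound 24 h at 37 °C. Luminescence after 10 min with Amplite reagent.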
KinaseGlo FLuc: blocks Kinase-Glo luciferase, a counter-screen artifact; 0.28% of 200,000 active; Potency, µM (doses to about 38.3 µM), inactives show at the highest dose activity change, negative = inhibition, usual class: inhibitors; Q27757; Kinase-Glo luciferase, ATP luminescence, 8 min; AID 1379; further: on the % scale 0 is the no-effect control and ±100 the full control effect; nearly all actives have a fitted effect of over 60% in size
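Substrate mix (final 50 mM imidazole pH 7.2, 50 mM KCl, 7 mM MgCl2, 10 uM ATP, 0.01% Tween 20, 0.05% BSA) plus pin-tool compound, then Kinase-Glo detection mix; 8 min ambient, luminescence read.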
FLuc modulator: inhibits or activates purified firefly luciferase, miR-21 counter-screen; P08659; purified FLuc, Km substrates, luminescence inhibition; Potency, µM (titrated, usually from 57.5 µM), for inactives: top-dose activity change, negative = inhibition, hits mostly inhibitors; 6.9% of 360,000 active; AID 588342;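 further: plate controls were vehicle for no effect and reference inhibitor for full effect; nearly all actives have a fitted effect of over 55% in size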
Target sequence (P08659 whole entry, looked up): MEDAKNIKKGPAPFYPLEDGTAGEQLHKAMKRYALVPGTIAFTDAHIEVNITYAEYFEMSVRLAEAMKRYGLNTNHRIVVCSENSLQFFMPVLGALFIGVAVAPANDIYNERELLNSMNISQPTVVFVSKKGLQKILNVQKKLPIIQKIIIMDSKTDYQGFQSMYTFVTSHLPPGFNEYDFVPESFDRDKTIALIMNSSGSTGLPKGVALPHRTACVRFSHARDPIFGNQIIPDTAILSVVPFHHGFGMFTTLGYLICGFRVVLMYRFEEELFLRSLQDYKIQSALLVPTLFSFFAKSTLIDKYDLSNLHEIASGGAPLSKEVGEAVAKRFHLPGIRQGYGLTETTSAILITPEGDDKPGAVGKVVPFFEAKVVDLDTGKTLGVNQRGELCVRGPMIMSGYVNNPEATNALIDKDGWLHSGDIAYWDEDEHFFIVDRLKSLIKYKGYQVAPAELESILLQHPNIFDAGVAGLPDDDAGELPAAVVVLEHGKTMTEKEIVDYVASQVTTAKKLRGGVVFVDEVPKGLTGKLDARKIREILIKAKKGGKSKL
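Biochemical qHTS of compounds, final roughly 60 µM downward over six points, against 10 nM purified firefly luciferase using Km concentrations of substrates (10 uM D-luciferin, 10 uM ATP) in Tris acetate pH 7.5 buffer; luminescence output.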
ELG1 genotox: induces genotoxicity in HEK293T cells with luciferase-tagged ELG1; HEK293T ELG1-luciferase reporter, luminescence, 16 h; 1.3% of 330,000 active; Potency, µM (series often up to 46 µM), inactives show at the highest dose activity change, positive = activation, actives largely listed as activators; further: % of control where 0% means no effect; nearly all actives have a fitted effect of over 60% in size
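After overnight (16 hr) compound treatment at 37 °C, ELG1-luciferase HEK293T cells were lysed with ONE-Glo; luminescence quantified 30 min later at room temperature.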
SMN2 splice up: SMN2 splice variant enhancement; HEK293 SMN2-luciferase splicing reporter, luminescence, 30-36 h; Potency, µM (top dose mostly 46.1 µM), for inactives: top-dose activity change, positive = activation, most hits filed as activators; 2.8% of 210,000 active; AID 1458; further: % of control where 0% means no effect; nearly all actives have a fitted effect of over 55% in size
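HEK293 cells carry an SMN2 […]–luciferase reporter in which exon 7 inclusion puts luciferase in frame. Cells were plated 10-12 h before compound addition, then incubated 30-36 h at 37C. ONE-Glo luminescence was read; sodium butyrate at 4.5 mM final served as control.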
* hit, by the source's call; ? = inconclusive; . = no result given; ! = not confirmed by another sample. Hits are enriched below; roughly 7.5% of the tested compounds scored in any of these assays. The call rests on the fitted dose curve; in most records, active means well fitted curve in the direction sought with a large enough effect; inconclusive means small, poorly fitted or top-dose-only effect, or another doubt; inactive means no such curve, though single readings can be large; an effect the other way counts as inactive or inconclusive. Potency means the concentration at half of the fitted maximal effect.

SMILES	Rab9 prom act	NPC1 promoter act	KinaseGlo FLuc	FLuc modulator	ELG1 genotox	SMN2 splice up
O=C(Nc1ccc(-c2ccc([N+](=O)[O-])cc2)cc1)c1ccccc1F	13%	14%	-1%	0%	7%	?
Clc1ccc2nc(-c3ccc4c(c3)OCO4)cn2c1	0.13µM*	0.32µM*	?	0.12µM*	?	.
CCOC(=O)N1CCN(Cc2ccc(OCC(O)CN3CCCCC3)cc2)CC1 (centres undefined)	-3%	0%	.	0%	1%	.
CC(C)CC(NC(=O)/C(=C/c1ccco1)NC(=O)c1ccc(Br)o1)C(=O)O (centres undefined)	10%	0%	.	-14%	1%	.
O=C(CSc1nnc(-c2cccs2)o1)N1CCCCC1	1.6µM*	2.5µM*	-5%	21µM*	9.2µM*	13µM*
CCOC(=O)c1ccc(NC(=O)CCc2c(C)nc3nc[nH]n3c2=O)cc1	.	.	.	27µM*	.	1%
Cc1ccc(NC(=O)c2nc3nccc(C)n3n2)c(C)c1	?	?	-5%	?	?	11µM*
O=C1CCC/C=C/C[C@H](CC(=O)N(CCO)Cc2ccccc2)C(=O)N[C@@H](Cc2ccccc2)CO1	.	.	.	.	1%	.
COc1ccc(-n2cnc3ccccc3c2=O)c([N+](=O)[O-])c1	3%	1%	.	0%	0%	.
Cc1nc2c(-c3ccc(F)cc3)cnn2c(N)c1-c1ccccc1	3%	-4%	.	0.24µM*	0.58µM*	.
CC(=O)c1sc(NC(=O)c2ccccc2C)nc1C	?	21%	?	?	?	12%
O=C(Nc1c(Cl)cccc1Cl)c1cc(-c2cccc(O)c2)on1	.	.	.	24µM*	.	?
Cc1ccc(C2(C)NC(=O)N(CC(=O)NC(=O)NC(C)C)C2=O)cc1 (centres undefined)	-2%	3%	.	-1%	-4%	.
Cc1ccc(OCC(=O)NCCNC(=O)c2cnccn2)cc1C	-1%	4%	.	0%	1%	.
COc1ccc(/C=N/Nc2nccnc2Cl)cc1	0.45µM*	1.3µM*	7.1µM*	2.7µM*	1.5µM*	14µM*
CC1=N/C(=C\c2ccc([N+](=O)[O-])cc2)C(=O)N1c1ccc(F)cc1F	-1%	-4%	.	7.6µM*	-1%	.
COc1cc(/C=N/NC(=S)NCc2ccco2)cc(OC)c1OC	-3%	-1%	1%	0%	32%	35µM*
O=S(=O)(Nc1ccc(N2CCOCC2)cc1)c1cc(Cl)ccc1Cl	-6%	-2%	.	-1%	6%	.
COc1ccc(-c2nc(C)c(CCNC(=O)c3ccco3)s2)cc1	.	.	.	27µM*	.	.
CCOc1ccc(-c2cn3ccccc3n2)cc1	?	?	8.9µM*	0.54µM*	?	0.89µM*
CCOc1ccc(/C=C/c2nc(C#N)c(NCCCOC)o2)cc1	-4%	-27%	.	?	0%	.
CC(Sc1nnc(Nc2ccccc2)s1)C(=O)Nc1nc(-c2ccccc2)cs1 (centres undefined)	1%	-2%	3%	-5%	-8%	4µM*
NS(=O)(=O)c1ccc(CCNC(=O)c2cc(-c3ccc(Br)cc3)nc3ccccc23)cc1	-1%	-8%	-2%	?	-9%	11%
CNS(=O)(=O)c1cccc(C(=O)OCC(=O)c2cc(C)n(CC3CCCO3)c2C)c1 (centres undefined)	2.8µM*	2.5µM*	.	1.3µM*	?	.
CCOC(=O)c1ccccc1NC(=O)COC(=O)Cc1ccccc1F	-6%	-4%	.	-10%	0%	.
CC(=O)c1ccc(NC(=O)c2cc3nc4c(c(C(F)(F)F)n3n2)CCCC4)cc1	?	23%	2%	?	11%	20%
O=C(Nc1ccc2[nH]ncc2c1)c1ccccc1Cl	3.5µM*	4µM*	.	9.5µM*	?	.
O=C(Nc1ccc(Cl)c(Cl)c1)C1CCCCC1	20%	4%	.	?	14%	.
CCSc1nc(N)c2c(C)c(C)sc2n1	2%	2%	1%	?	9%	17%
Cc1ccc(OCC(=O)Nc2nnc(S(=O)(=O)N3CCCCCC3)s2)cc1	-8%	-1%	.	9.5µM*!	-3%	.
